Experimental data taken from PubChem BioAssay (EPA / NIEHS).
Active and inactive are the calls of the source. How the source made its calls: active means hit-call score of the fitted dose curve at least 0.9, where 1 is the maximum; inactive means score below 0.9. Peptide text beside a SMILES is read from it.

Experiments:
[1] = target: Transcription factor E2F1 (Homo sapiens) (UniProt Q01094); test: ATG_E2F_CIS: Attagene CIS-FACTORIAL HepG2 Assay for human E2F Transcription Factor 1 (AID 2282935); conditions: HepG2 Attagene cis-reporter, E2F reporter RNA transcripts; actives raise or lower the signal
In short: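 Measures reporter transcript levels via RT-PCR with capillary electrophoresis detection in HepG2 cells harboring cis-regulated reporter units; 24 h post-dose; bidirectional curve fitting with DMSO as baseline.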

[2] = ATG_E_Box_CIS: Attagene CIS-FACTORIAL HepG2 Assay for human Enhancer Box (E-box) (AID 2282936); conditions: HepG2 E-box cis-reporter transcription, actives raise or lower the signal
In short: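 First, HepG2 cells receive multiple cis-regulated reporter constructs by transient transfection. Next, chemicals are applied for 24 h. Finally, reporter mRNA is quantified via RT-PCR and capillary electrophoresis, with DMSO as baseline.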

[3] = ATG_M_61_CIS: Attagene CIS-FACTORIAL HepG2 Assay for M61 Transcription Factor (Internal Marker) (AID 2282937); conditions: HepG2 Attagene CIS-FACTORIAL M61 internal marker reporter; actives raise or lower the signal
In short: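 Human liver HepG2, transient MRTU transfection (cis promoter elements), 24 h compound. Total RNA → oligo(dT) RT → PCR → FAM label → HpaI → CE. Internal background marker; bidirectional fitting, DMSO = baseline.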

[4] = ATG_EGR_CIS: Attagene CIS-FACTORIAL HepG2 Assay for human Early Growth Response 1 (EGR1) (AID 2282938); conditions: HepG2 Attagene CIS-FACTORIAL EGR reporter mRNA; actives raise or lower the signal
In short: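 Transient transfection of human HepG2 with multiple cis-regulated reporter units, chemical exposure 24 h, total RNA isolated. Reverse transcription, PCR, fluorescent labelling and capillary electrophoresis quantify reporter transcripts; activity fitted bidirectionally against DMSO.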

[5] = ATG_M_19_CIS: Attagene CIS-FACTORIAL HepG2 Assay for M19 Transcription Factor (Internal Marker) (AID 2282939); conditions: HepG2 Attagene CIS-FACTORIAL M19 internal marker reporter; actives raise or lower the signal
In short: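 Internal marker readout, fitted in both directions against DMSO, from HepG2 cells carrying transfected cis-element reporter constructs; RT-PCR and capillary electrophoresis of reporter mRNA after 24 h exposure.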

[6] = ATG_ERE_CIS: Attagene CIS-FACTORIAL HepG2 Assay for Estrogen Response Element (ERE) (AID 2282940); conditions: HepG2 ERE cis-reporter, Attagene RNA transcript; actives raise or lower the signal
In short: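 After 24 h compound treatment, RNA from transfected HepG2 cells was reverse-transcribed, reporter cDNA PCR-amplified, FAM-labelled, HpaI-cut and resolved by capillary electrophoresis. ERE-driven cis reporter transcripts reflect endogenous factors; gain or loss scored against DMSO.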

[7] = ATG_Ets_CIS: Attagene CIS-FACTORIAL HepG2 Assay for human Erythroblast Transformation Specific (ETS) (AID 2282941); conditions: HepG2 ETS cis-reporter transcription, actives raise or lower the signal
In short: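 HepG2 cells transiently transfected with cis-promoter reporter transcription units were dosed for 24 h; reporter mRNA was measured by RT-PCR, 6-FAM primer extension, HpaI digestion and capillary electrophoresis, with bidirectional fitting against DMSO baseline.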

[8] = target: Hepatocyte nuclear factor 3-beta (Homo sapiens) (UniProt Q9Y261); test: ATG_FoxA2_CIS: Attagene CIS-FACTORIAL HepG2 Assay for human Forkhead box A2 (FOXA2) (AID 2282942); conditions: HepG2 cis-reporter transcription factor activity, 24 h; actives raise or lower the signal
In short: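 Transient MRTU transfection of HepG2 liver cells; 24 h treatment; total RNA → oligo(dT) RT → PCR → FAM primer extension → HpaI cut → CE. Bidirectional fit vs DMSO.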

[9] = ATG_FoxO_CIS: Attagene CIS-FACTORIAL HepG2 Assay for human Forkhead box O (FoxO) (AID 2282943); conditions: HepG2 Attagene cis-reporter, FoxO element, mRNA; actives raise or lower the signal
In short: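 Transfected HepG2 reporter cells exposed to test chemical for 24 h; reporter RNA measured by reverse transcription, PCR and fluorescent capillary electrophoresis; curves fitted for increases and decreases against DMSO.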

[10] = ATG_GATA_CIS: Attagene CIS-FACTORIAL HepG2 Assay for human GATA Binding Protein (AID 2282944); conditions: HepG2 GATA cis-element reporter, Attagene multiplex mRNA; actives raise or lower the signal
In short: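 Reporter transcripts from a GATA cis-regulated unit, among multiplexed reporters in transfected HepG2 cells, were measured by RT-PCR with capillary electrophoresis after 24 h dosing. Induction or loss scored relative to DMSO.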

[11] = ATG_GLI_CIS: Attagene CIS-FACTORIAL HepG2 Assay for human Zinc Finger Protein GLI1 (AID 2282945); conditions: HepG2, Attagene cis-factorial reporter mRNA, GLI element; actives raise or lower the signal
In short: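 Transiently transfected HepG2 cells report endogenous transcription factor activity via cis-element-driven reporter units. After 24 h compound exposure, reporter mRNA was measured by RT-PCR with capillary electrophoresis; bidirectional fitting against DMSO baseline.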

[12] = target: Bile acid receptor (Homo sapiens) (UniProt Q96RI1); test: ATG_IR1_CIS: Attagene CIS-FACTORIAL HepG2 Assay for human Nuclear Receptor Subfamily 1 Group H Member 4 (NR1H4), IR1 submotif (AID 2282946); conditions: IR1 reporter transcription, actives raise or lower the signal
In short: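 HepG2 cells transiently transfected with multiple cis-promoter-driven reporter units to measure endogenous transcription factor activity; 24 h exposure. Reporter mRNA read by RT-PCR, FAM labelling, HpaI digestion and capillary electrophoresis. Bidirectional fit versus DMSO.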

[13] = ATG_GRE_CIS: Attagene CIS-FACTORIAL HepG2 Assay for human Glucocorticoid Response Elements (GRE) (AID 2282947); conditions: HepG2 GRE cis-reporter, Attagene multiplex mRNA; actives raise or lower the signal
In short: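 Endogenous transcription factor activity is read through cis-element reporter constructs transiently transfected into HepG2 cells. After 24 h treatment, labelled RT-PCR products are resolved by capillary electrophoresis; DMSO sets baseline for bidirectional curve fitting.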

[14] = ATG_ISRE_CIS: Attagene CIS-FACTORIAL HepG2 Assay for human Interferon Regulatory Factor 1 (IRF1) binding to an Interferon-Stimulated Response Element (ISRE) (AID 2282948); conditions: HepG2 ISRE cis-reporter (Attagene), mRNA transcription readout; actives raise or lower the signal
In short: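 HepG2 cells transiently transfected with multiplexed cis-promoter reporter units; after 24 h compound exposure, reporter mRNA quantified by RT-PCR, FAM labelling, HpaI digestion and capillary electrophoresis. Bidirectional fit versus DMSO baseline.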

[15] = ATG_M_32_CIS: Attagene CIS-FACTORIAL HepG2 Assay for M32 Transcription Factor (Internal Marker) (AID 2282949); conditions: HepG2 Attagene cis-factorial M32 reporter, mRNA; actives raise or lower the signal;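 further: background control marker of the multiplexed CIS panel rather than a real target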
In short: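 Internal background marker read-out: RT-PCR/capillary electrophoresis fluorescence of reporter transcripts from transiently transfected HepG2 cells after 24 h chemical exposure. Activity fitted bidirectionally relative to DMSO negative control.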

[16] = ATG_M_06_CIS: Attagene CIS-FACTORIAL HepG2 Assay for M06 Transcription Factor (Internal Marker) (AID 2282950); conditions: HepG2 Attagene CIS-FACTORIAL M06 internal marker reporter; actives raise or lower the signal
In short: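 Serves as a background control readout. Transfected HepG2 exposed to compounds for 24 h, then reporter transcripts quantified by fluorescent RT-PCR and capillary electrophoresis. Both directions fitted against DMSO baseline.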

[17] = target: Hypoxia-inducible factor 1-alpha (Homo sapiens) (UniProt Q16665); test: ATG_HIF1a_CIS: Attagene CIS-FACTORIAL HepG2 Assay for human Hypoxia Inducible Factor 1 (HIF1A) (AID 2282951); conditions: HepG2 Attagene cis-factorial HIF1a reporter transcription; actives raise or lower the signal
In short: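 Transient MRTU transfection of human HepG2 liver cells, 24 h compound treatment, then total RNA isolation, oligo(dT) reverse transcription, PCR amplification, fluorescent labelling and capillary electrophoresis of reporter fragments. Gain or loss relative to DMSO.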

[18] = target: Heat shock factor protein 1 (Homo sapiens) (UniProt Q00613); test: ATG_HSE_CIS: Attagene CIS-FACTORIAL HepG2 Assay for human Heat Shock Transcription Factor 1 (HSE) (AID 2282953); conditions: HepG2 HSE cis-reporter, Attagene RNA transcription; actives raise or lower the signal
In short: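 Endogenous transcription factor activity in transiently transfected HepG2, read as reporter mRNA by RT-PCR with fluorescent capillary electrophoresis after 24 h. Gain or loss of signal fitted versus DMSO baseline.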

[19] = ATG_MRE_CIS: Attagene CIS-FACTORIAL HepG2 Assay for human Metal Responsive Element (MRE) (AID 2282954); conditions: HepG2 MRE cis-reporter transcription, Attagene multiplex; actives raise or lower the signal
In short: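 Fluorescent reporter fragments separated by capillary electrophoresis give mRNA induction for the MRE unit after 24 h treatment of transfected HepG2 cells. Endogenous transcription-factor activity is read; DMSO serves as negative control and baseline.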

[20] = target: Hepatocyte nuclear factor 6 (Homo sapiens) (UniProt Q9UBC0); test: ATG_HNF6_CIS: Attagene CIS-FACTORIAL HepG2 Assay for human Hepatocyte Nuclear Factor 6 (HNF6) (AID 2282952); conditions: HepG2 Attagene cis-factorial HNF6 reporter transcription; actives raise or lower the signal
In short: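 HepG2 cells transiently transfected with cis-element-driven multiple reporter transcription units, dosed 24 h; reporter mRNA quantified by RT-PCR, FAM primer extension, HpaI digestion and capillary electrophoresis; bidirectional fit versus DMSO baseline.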

Measured: AC50

Chain of Hepatocyte nuclear factor 6 (Homo sapiens) (Q9UBC0 whole entry, looked up): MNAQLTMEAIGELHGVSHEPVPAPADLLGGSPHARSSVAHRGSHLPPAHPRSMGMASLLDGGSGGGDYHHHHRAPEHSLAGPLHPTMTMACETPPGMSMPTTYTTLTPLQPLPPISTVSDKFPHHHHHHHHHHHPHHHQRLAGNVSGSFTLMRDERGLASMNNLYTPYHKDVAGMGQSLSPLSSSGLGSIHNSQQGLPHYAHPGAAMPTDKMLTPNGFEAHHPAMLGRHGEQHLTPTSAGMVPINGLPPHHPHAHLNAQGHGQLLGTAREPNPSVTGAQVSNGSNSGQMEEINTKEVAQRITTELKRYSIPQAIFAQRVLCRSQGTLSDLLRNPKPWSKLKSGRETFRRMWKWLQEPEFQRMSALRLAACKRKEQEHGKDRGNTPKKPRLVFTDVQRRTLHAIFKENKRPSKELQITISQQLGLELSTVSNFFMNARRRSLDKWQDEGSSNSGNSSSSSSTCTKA
Chain of Heat shock factor protein 1 (Homo sapiens) (Q00613 whole entry, looked up): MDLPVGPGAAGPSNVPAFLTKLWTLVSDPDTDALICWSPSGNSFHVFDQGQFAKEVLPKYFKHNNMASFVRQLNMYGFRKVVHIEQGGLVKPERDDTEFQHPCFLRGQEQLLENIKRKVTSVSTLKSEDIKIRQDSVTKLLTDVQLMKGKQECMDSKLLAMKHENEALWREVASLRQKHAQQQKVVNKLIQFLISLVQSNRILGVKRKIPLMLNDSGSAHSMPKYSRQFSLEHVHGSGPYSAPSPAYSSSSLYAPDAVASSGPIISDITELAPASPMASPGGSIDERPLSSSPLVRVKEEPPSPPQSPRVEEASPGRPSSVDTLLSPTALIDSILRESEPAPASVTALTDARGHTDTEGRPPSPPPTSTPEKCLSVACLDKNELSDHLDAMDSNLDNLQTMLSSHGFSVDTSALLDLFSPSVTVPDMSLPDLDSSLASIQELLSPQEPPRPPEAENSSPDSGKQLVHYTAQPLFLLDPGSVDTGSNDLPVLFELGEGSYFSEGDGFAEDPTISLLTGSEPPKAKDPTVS
Chain of Hepatocyte nuclear factor 3-beta (Homo sapiens) (Q9Y261 whole entry, looked up): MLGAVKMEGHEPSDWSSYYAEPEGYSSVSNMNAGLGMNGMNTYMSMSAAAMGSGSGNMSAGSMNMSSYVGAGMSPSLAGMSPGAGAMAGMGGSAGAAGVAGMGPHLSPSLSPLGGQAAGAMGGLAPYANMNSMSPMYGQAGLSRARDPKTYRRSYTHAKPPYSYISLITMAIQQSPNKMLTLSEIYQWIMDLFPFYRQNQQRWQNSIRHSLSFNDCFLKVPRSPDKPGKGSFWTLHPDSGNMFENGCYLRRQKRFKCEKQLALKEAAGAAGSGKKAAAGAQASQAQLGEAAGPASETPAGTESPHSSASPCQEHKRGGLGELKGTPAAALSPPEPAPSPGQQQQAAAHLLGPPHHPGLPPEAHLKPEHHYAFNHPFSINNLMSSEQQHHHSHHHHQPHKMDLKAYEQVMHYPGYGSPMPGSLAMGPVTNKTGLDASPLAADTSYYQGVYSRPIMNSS
Chain of Bile acid receptor (Homo sapiens) (Q96RI1 whole entry, looked up): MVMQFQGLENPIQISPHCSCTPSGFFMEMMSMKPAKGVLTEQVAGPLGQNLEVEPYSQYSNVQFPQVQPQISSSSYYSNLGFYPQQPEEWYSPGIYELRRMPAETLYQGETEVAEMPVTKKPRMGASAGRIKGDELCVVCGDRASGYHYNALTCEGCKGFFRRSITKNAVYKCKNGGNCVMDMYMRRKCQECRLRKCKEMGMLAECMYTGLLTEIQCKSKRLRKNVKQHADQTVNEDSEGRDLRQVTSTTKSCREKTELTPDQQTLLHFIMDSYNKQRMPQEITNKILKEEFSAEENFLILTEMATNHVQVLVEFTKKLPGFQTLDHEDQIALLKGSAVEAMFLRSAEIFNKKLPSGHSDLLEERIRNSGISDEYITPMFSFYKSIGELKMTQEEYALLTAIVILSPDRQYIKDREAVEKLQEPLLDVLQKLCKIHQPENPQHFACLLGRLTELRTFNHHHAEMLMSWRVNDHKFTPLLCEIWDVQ
Chain of Transcription factor E2F1 (Homo sapiens) (Q01094 whole entry, looked up): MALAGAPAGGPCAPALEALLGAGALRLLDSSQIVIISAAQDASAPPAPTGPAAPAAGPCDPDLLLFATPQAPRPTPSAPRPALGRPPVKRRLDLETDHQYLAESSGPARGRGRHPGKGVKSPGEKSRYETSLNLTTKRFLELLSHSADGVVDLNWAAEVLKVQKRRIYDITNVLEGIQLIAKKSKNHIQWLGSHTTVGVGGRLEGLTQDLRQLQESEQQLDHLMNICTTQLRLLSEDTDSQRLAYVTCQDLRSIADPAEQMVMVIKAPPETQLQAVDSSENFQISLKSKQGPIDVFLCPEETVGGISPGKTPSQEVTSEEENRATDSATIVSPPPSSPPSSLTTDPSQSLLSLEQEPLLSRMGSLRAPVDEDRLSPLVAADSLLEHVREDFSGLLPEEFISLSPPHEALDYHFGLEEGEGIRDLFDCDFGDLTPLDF
Chain of Hypoxia-inducible factor 1-alpha (Homo sapiens) (Q16665 whole entry, looked up, the tested form may be a part): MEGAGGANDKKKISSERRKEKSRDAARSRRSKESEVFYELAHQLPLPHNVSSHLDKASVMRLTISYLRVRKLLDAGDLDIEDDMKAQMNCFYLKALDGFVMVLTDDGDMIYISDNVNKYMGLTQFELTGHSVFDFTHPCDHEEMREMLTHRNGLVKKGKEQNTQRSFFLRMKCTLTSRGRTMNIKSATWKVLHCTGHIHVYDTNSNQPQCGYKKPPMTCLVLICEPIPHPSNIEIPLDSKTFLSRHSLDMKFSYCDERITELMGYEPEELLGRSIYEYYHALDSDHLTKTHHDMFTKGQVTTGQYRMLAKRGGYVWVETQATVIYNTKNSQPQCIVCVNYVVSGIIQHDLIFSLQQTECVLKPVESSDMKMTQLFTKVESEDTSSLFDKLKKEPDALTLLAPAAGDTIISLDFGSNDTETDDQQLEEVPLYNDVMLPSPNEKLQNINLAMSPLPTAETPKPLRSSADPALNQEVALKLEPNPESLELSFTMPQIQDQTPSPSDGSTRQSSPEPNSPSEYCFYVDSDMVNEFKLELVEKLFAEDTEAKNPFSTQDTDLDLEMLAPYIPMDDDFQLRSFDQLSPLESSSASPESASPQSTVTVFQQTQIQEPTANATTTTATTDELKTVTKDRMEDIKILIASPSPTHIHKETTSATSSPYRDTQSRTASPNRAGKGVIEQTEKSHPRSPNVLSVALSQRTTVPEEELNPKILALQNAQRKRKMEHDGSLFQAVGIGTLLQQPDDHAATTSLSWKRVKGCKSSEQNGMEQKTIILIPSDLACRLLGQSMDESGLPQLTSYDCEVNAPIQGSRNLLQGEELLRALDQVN

CC(C)=CCCC(C)=CC#N
active: [6] 172 µM
not listed: [20]
inactive: all other assays above

[Cl][Sc]([Cl])[Cl]
inactive: all assays above

COC(=O)[C@H](Cc1ccccc1)NC(=O)[C@@H](N)CC(=O)O (H-Asp-Phe-OMe)
active: [6] 42.1 µM
inactive: all other assays above

CCCCCCCCCCCCC
inactive: all assays above

CCN1CN(CC)CN(CC)C1
active: [7] 175 µM | [11] 141 µM | [13] 97 µM | [14] 146 µM | [18] 174 µM | [19] 166 µM
inactive: all other assays above

CC1=CP(=O)(c2ccccc2)CC1 (centres undefined)
inactive: all assays above

CN(C)Cc1cc(CN(C)C)c(O)c(CN(C)C)c1
inactive: all assays above
